Screening results deposited in PubChem by several laboratories.
Sampled rows, rich in hits. Any-hit rate of the full collection: about 32%.
PostGolgi ctrl – yeast control strain growth, post-Golgi counter-screen. efflux-deficient yeast background strain, growth absorbance A615, 16 h. 98,000 compounds, 5% hits. AID 738. inhibition, % at 10 µM
CYP2C9 activ – CYP2C9 (human) activation; activation factor at 5 µM; recombinant CYP2C9, luciferin-H conversion, luminescence; stronger effect = higher value; factor 1 = untreated enzyme, 0 = blocked; 96,000 compounds, 1.4% hits;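 active means activation factor of 2 or more for CYP2C9 at a 5 µM dose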;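 further: 0 = sulfaphenazole-blocked wells and 1 = vehicle-only wells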
Target sequence (P11712 whole entry, looked up): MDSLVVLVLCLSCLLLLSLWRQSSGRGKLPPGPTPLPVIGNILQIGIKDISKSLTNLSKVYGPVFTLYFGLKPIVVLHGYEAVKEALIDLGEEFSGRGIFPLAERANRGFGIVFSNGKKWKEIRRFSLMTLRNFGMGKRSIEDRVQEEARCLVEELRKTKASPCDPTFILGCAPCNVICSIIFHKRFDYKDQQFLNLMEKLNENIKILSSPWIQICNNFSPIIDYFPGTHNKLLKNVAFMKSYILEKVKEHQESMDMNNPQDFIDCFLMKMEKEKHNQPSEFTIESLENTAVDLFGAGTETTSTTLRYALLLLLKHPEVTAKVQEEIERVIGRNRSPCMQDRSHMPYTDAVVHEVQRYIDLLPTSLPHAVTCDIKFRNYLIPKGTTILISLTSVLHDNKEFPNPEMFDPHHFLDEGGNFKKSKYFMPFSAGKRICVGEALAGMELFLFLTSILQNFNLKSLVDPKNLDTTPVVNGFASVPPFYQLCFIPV
CYP2C19 inhib – blocks human cytochrome P450 2C19. CYP2C19 Supersomes, luciferin-H EGE luminescence, 30 min. inhibition, % at 5 µM. 96,000 compounds, 21% hits. P33261. AID 778;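 active means CYP2C19 inhibition above a set limit at 5 µM in the primary screen, cut at about 50% in these data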;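 further: plate controls were negative control wells for no effect and 2.5 mM tranylcypromine positive control for full effect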
PostGolgi yeast – growth inhibition of a yeast mutant, post-Golgi transport screen. AID 739. post-Golgi transport phenotypic cell assay. 98,000 compounds, 0.9% hits. inhibition, % at 10 µM;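 further: yeast cells grown in 1536-well plates; yeast grown about 18 h at 30C before absorbance read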
CYP2C19 act – increases human CYP2C19 enzyme activity; P33261; recombinant CYP2C19, luciferin-H EGE luminescence; stronger effect = higher value; 0 = fully inhibited enzyme, 1 = untreated enzyme; activation factor at 5 µM; 96,000 tested, under 10 active;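 active means activation factor of at least 2 at 5 µM in the primary screen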;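 further: 0 = wells with 2.5 mM tranylcypromine and 1 = vehicle-only wells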
CYP2C9 inhib – blocks human cytochrome P450 2C9. 96,000 compounds, 20% hits. inhibition, % at 5 µM. CYP2C9 Supersomes, luciferin-H conversion, luminescence. AID 777;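 active means blocking of liver enzyme CYP2C9 beyond about 50% at 5 µM, limit read from the data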
* hit, by the source's call. Unless noted, no stated cut-off is given here; in the data, active means inhibition above about 30%; inactive means the rest.

`COc1ccc(C(=O)OC(C(=O)c2ccc(C)cc2)c2ccccc2)cc1` (stereo not given) gave PostGolgi ctrl 11, CYP2C9 activ 0.4, CYP2C19 inhib 34, PostGolgi yeast -4, CYP2C19 act 0.7 and CYP2C9 inhib 57*.
`COc1cccc(-c2nn(-c3ccccc3)cc2C(=O)O)c1` gave PostGolgi ctrl 14, CYP2C9 activ 0.8, CYP2C19 inhib 7, PostGolgi yeast 12, CYP2C19 act 0.9 and CYP2C9 inhib 15.
Screening C=CCn1c(SCc2nc3c(c(=O)[nH]c(=O)n3CCCC)n2CCC)nnc1-c1ccccc1 returned PostGolgi ctrl -1, CYP2C9 activ 0.2, CYP2C19 inhib 44, PostGolgi yeast 2, CYP2C19 act 0.6 and CYP2C9 inhib 84*.
For Cc1ccc(S(=O)(=O)c2ccc(C)cc2)cc1 the results were PostGolgi ctrl 12, CYP2C9 activ 1.5, CYP2C19 inhib 29, PostGolgi yeast 1, CYP2C19 act 0.7 and CYP2C9 inhib -54.
`N#Cc1cc(N)ccc1Sc1ccc(Cl)cc1` gave PostGolgi ctrl 53*, CYP2C9 activ 1.9, CYP2C19 inhib 50, PostGolgi yeast 9, CYP2C19 act 0.5 and CYP2C9 inhib -87.
Screening CCC(=O)Nc1ccc(S(=O)(=O)Nc2cccc(C)c2)cc1OC returned PostGolgi ctrl 25, CYP2C9 activ 1.6, CYP2C19 inhib 71*, PostGolgi yeast -7, CYP2C19 act 0.3 and CYP2C9 inhib -60.
Cc1ccc(OCC(=O)Nc2sc3c(c2C#N)CCC3)cc1 was read as PostGolgi ctrl -7, CYP2C9 activ 0.8, CYP2C19 inhib -13, PostGolgi yeast 15, CYP2C19 act 1.1 and CYP2C9 inhib 25.
COC(=O)c1c(NC(=O)c2c(-c3ccccc3Cl)noc2C)sc2c1CCC2 was read as PostGolgi ctrl 33*, CYP2C9 activ 0, CYP2C19 inhib 74*, PostGolgi yeast 0, CYP2C19 act 0.3 and CYP2C9 inhib 98*.
O=C(Nc1cccc(Cl)c1)ON=C1c2ccccc2-c2ccccc21 was read as PostGolgi ctrl 23, CYP2C9 activ 0.4, CYP2C19 inhib 11, PostGolgi yeast 0, CYP2C19 act 0.9 and CYP2C9 inhib 63*.
Screening COc1ccc(OC)c(NC(=O)[C@H]2CC=CC[C@H]2C(=O)O)c1 returned PostGolgi ctrl 15, CYP2C9 activ 1, CYP2C19 inhib 3, PostGolgi yeast 6, CYP2C19 act 1 and CYP2C9 inhib -2.
For Cc1cccc(OCC(=O)OCC(=O)c2c(N)n(C)c(=O)n(C)c2=O)c1 the results were PostGolgi ctrl -9, CYP2C9 activ 0.9, CYP2C19 inhib 45, PostGolgi yeast -2, CYP2C19 act 0.6 and CYP2C9 inhib 10.
For Cc1cc(S(=O)(=O)NC(C)C)ccc1OCC(=O)N1CCOCC1 the results were PostGolgi ctrl -4, CYP2C9 activ 0.7, CYP2C19 inhib 12, PostGolgi yeast 6, CYP2C19 act 0.9 and CYP2C9 inhib 29.
For O=C(NCC1COc2ccccc2O1)c1ccco1 (stereo not given) the results were PostGolgi ctrl -5, CYP2C9 activ 1.1, CYP2C19 inhib 30, PostGolgi yeast -2, CYP2C19 act 0.7 and CYP2C9 inhib -5.
Screening CC1(C)Cc2c(c(-c3ccco3)[nH]c(=O)c2C#N)CS1 returned PostGolgi ctrl 25, CYP2C9 activ 1.2, CYP2C19 inhib -11, PostGolgi yeast -4, CYP2C19 act 1.1 and CYP2C9 inhib -17.
Screening COc1ccccc1NS(=O)(=O)c1ccccc1C#N returned PostGolgi ctrl 4, CYP2C9 activ 2.7*, CYP2C19 inhib 58*, PostGolgi yeast -7, CYP2C19 act 0.4 and CYP2C9 inhib -174.
`CC(C)(O)C#CC#CCN1CCOCC1` gave PostGolgi ctrl -3, CYP2C9 activ 0.9, CYP2C19 inhib -6, PostGolgi yeast -6, CYP2C19 act 1.1 and CYP2C9 inhib 10.
For CCOC(=O)c1nc(N2CCN(C(=O)OCC)CC2)c2c3c(sc2n1)CCCC3 the results were PostGolgi ctrl 37*, CYP2C9 activ 0.4, CYP2C19 inhib 62*, PostGolgi yeast 7, CYP2C19 act 0.4 and CYP2C9 inhib 60*.
For COc1ccc(C(=O)Nc2cc(C)cc(C)c2)cc1S(=O)(=O)N1CCOCC1 the results were PostGolgi ctrl -3, CYP2C9 activ 1, CYP2C19 inhib 26, PostGolgi yeast 0, CYP2C19 act 0.7 and CYP2C9 inhib 2.
